Laboratory results published in PubChem BioAssay (NCI).
About 83,000 compounds went through this panel and 20% of them were active in at least one assay; those are over-represented in the sample as a whole.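 Cell lines were cultured in 96-well plates, exposed to a single compound concentration, and assessed for percent growth 48 hours later.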 Values without a mark were called inactive. The source made the active and inactive calls. Rule for the calls: active = growth percent below 10; inactive = the rest.

Columns and labels:
Assay in all cases: NCI-60 one-dose screen, 48 h (100 = growth as untreated, 0 = no growth, -100 = all killed)
Conditions in all cases: 10 µM unless noted
RPMI-8226 leukemia = system: RPMI-8226 leukemia
OVCAR-8 ovarian = system: OVCAR-8 ovarian
OVCAR-5 ovarian = system: OVCAR-5 ovarian
OVCAR-4 ovarian = system: OVCAR-4 ovarian
SK-OV-3 ovarian = system: SK-OV-3 ovarian
IGROV1 ovarian = system: IGROV1 ovarian
OVCAR-3 ovarian = system: OVCAR-3 ovarian
HS 578T breast = system: HS 578T breast
NCI/ADR-RES ovarian = system: NCI/ADR-RES ovarian
T-47D breast = system: T-47D breast
BT-549 breast = system: BT-549 breast
MDA-MB-435 melanoma = system: MDA-MB-435 melanoma
SW-620 colon = system: SW-620 colon
MCF7 breast = system: MCF7 breast
HCT-116 colon = system: HCT-116 colon
KM12 colon = system: KM12 colon
HCC-2998 colon = system: HCC-2998 colon

SMILES | growth (RPMI-8226 leukemia) | growth (OVCAR-8 ovarian) | growth (OVCAR-5 ovarian) | growth (OVCAR-4 ovarian) | growth (SK-OV-3 ovarian) | growth (IGROV1 ovarian) | growth (OVCAR-3 ovarian) | growth (HS 578T breast) | growth (NCI/ADR-RES ovarian) | growth (T-47D breast) | growth (BT-549 breast) | growth (MDA-MB-435 melanoma) | growth (SW-620 colon) | growth (MCF7 breast) | growth (HCT-116 colon) | growth (KM12 colon) | growth (HCC-2998 colon)
CCCCc1ccc(Nc2ccc(Nc3ccc(CCCC)cc3S(=O)(=O)O)c3c2C(=O)c2ccccc2C3=O)c(S(=O)(=O)O)c1 | 52% | 99.8% | 97.8% | 99.9% | 91.5% | -16.9% (active) | 103% | 102% | 107% | 106% | 94% | 84.6% | 98.6% | 86.9% | 106% | 96.9% | –
O=C(N/N=C/c1ccncc1)c1ccc(C(F)(F)F)nc1Nc1cccc(C(F)(F)F)c1 | -64.1% (active) | -4.88% (active) | 24.7% | -0.699% (active) | 32.1% | -35.9% (active) | 1.03% (active) | 44.4% | -10.7% (active) | 25.6% | 23.8% | 36.4% | 14.8% | -14.5% (active) | – | 20.9% | -40.3% (active)
COc1ccc(N=Nc2ccc(O)c(=O)cc2)cc1 | 9.86% (active) | 9.87% (active) | 47.8% | 31.8% | 16.5% | 15.1% | 16.2% | 30.7% | -29% (active) | -0.237% (active) | 22% | 25.1% | 21.7% | 5.65% (active) | 24.7% | 18.2% | 36.2%
CC(C)(C)OC(=O)Nc1ccc2c(c1)C(NC(=O)Nc1cccc(C#N)c1)CC(C)(C)O2 (centres undefined) | 22.3% | 45.6% | 87.6% | 38.6% | 58% | 46% | 48% | 85.5% | 48% | 34.2% | 29% | 39.4% | 48.7% | 32.1% | 30.7% | 49.5% | –
Cc1ccc(S(=O)(=O)N/N=C\c2cc(Cl)ccc2O)cc1 | 82.3% | 91.2% | 82% | 102% | 63.3% | 51% | 115% | 91.3% | 71% | 86% | 91.7% | 82% | 81.4% | 82.6% | 48.2% | 108% | –
NC(=S)N/N=C/Cc1ccccc1 | 88.3% | 84.3% | 120% | 65.5% | 111% | 79% | 109% | 103% | 83.7% | 49.3% | 119% | 124% | 102% | 21.5% | 6.31% (active) | 107% | –
CCN(CC)c1ccc(C(=O)c2ccc(N(CC)CC)cc2)cc1 | 20.8% | 32.2% | 40.8% | 61.4% | -1.44% (active) | 37.3% | -20.3% (active) | 36.2% | -27.8% (active) | 20.1% | 4.9% (active) | 0.459% (active) | 26.4% | 13.5% | 10.2% | 25.1% | –
O=C1NC(=Nc2ccc(Cl)cc2)S/C1=C\c1cn(-c2ccccc2)nc1-c1ccccc1 | 83.3% | 75.1% | 98.6% | 0.154% (active) | 104% | 79.7% | 89.2% | 71% | 91.6% | 47.4% | 84.3% | 90.1% | 75.2% | 69.1% | 63.8% | 97.5% | 100%
Cn1c(=O)c2[nH]c(NN)nc2n(C)c1=O | 96% | 129% | 115% | 116% | 114% | 116% | 118% | 122% | 113% | 104% | 84.7% | 106% | 97.8% | 104% | 102% | 119% | –
S=C(c1ccc2c(c1)OCO2)N1CCN(c2ccccc2Cl)CC1 | 85.9% | 102% | 97.6% | 98.7% | 102% | 101% | 112% | 107% | 99.7% | 94% | 81.6% | 99.9% | 102% | 103% | 92.3% | 103% | 113%
CCCCCCCCCOc1c(OC)cc(C2CC(=O)Nc3c2c(C)nn3-c2nc3ccccc3[nH]2)cc1OC (centres undefined) | 10.1% | -1.61% (active) | -68.7% (active) | 1.92% (active) | -62.7% (active) | -51.1% (active) | -63.3% (active) | -23% (active) | -1.8% (active) | -11% (active) | -16.7% (active) | -47.4% (active) | -29.2% (active) | 4.28% (active) | 0.609% (active) | -53.1% (active) | –
CCCCN(CCCC)CC(C)(C)C(O)c1ccc(OC)c2ccccc12 (centres undefined) | 4.33% (active) | 74.2% | 57.6% | 56.7% | 79.1% | -13.4% (active) | -11.9% (active) | 55.7% | 49.3% | 52.9% | 57.1% | 59.3% | 33.4% | 45.5% | 3.51% (active) | 45.1% | 51.9%
CN(C)CCCn1c(=O)c2ccccc2c2ccccc21 | 59.9% | 49.8% | 73.3% | 86.3% | 92.3% | 56.2% | 96.5% | 79.3% | 78.3% | 87.9% | 103% | 89% | 42.8% | 58.4% | 26.5% | 75.8% | –
Cc1ccc(-c2cc(-c3cccnc3)[nH]c(=O)c2C#N)cc1 | 101% | 103% | 107% | 103% | 114% | 106% | 106% | 102% | 105% | 95.6% | 111% | 103% | 102% | 94.7% | 115% | 101% | 102%
COCCN(C(=O)c1ccc(F)cc1F)c1c(N)n(Cc2ccccc2)c(=O)[nH]c1=O | 112% | 112% | 92.2% | 98.9% | 111% | 2.97% (active) | 115% | 107% | 110% | 103% | 135% | 105% | 108% | 108% | – | 105% | 106%
COc1cccc(-c2nc3sccn3c2-c2ccnc(NCCNS(=O)(=O)c3cccc(F)c3)c2)c1 | -25.3% (active) | 12.7% | 71.4% | 21.5% | 45.9% | 31.6% | 36.7% | 27.9% | 12.6% | -2.17% (active) | -6.02% (active) | 43.8% | 51.9% | 37.7% | 24.5% | 27.3% | 52%
CCOc1ccccc1-n1c(CN2CCN(C(=O)COc3ccc(CNCCCCCCN4C5CCCC4CC(OC(=O)Nc4cc(C)ccc4OC)C5)cc3)CC2)nc2ccccc2c1=O (centres undefined) | -56.8% (active) | -88.4% (active) | -91.5% (active) | -84.7% (active) | -98.7% (active) | -77.4% (active) | -91.6% (active) | -42.2% (active) | 67% | -66.8% (active) | -90.8% (active) | -97% (active) | -86.8% (active) | -78.3% (active) | -91.5% (active) | -87.2% (active) | –
COc1cc(-c2nn(-c3ccccc3)cc2-c2ccnc(NCCNS(=O)(=O)c3ccc(Cl)cc3)n2)ccc1Cl | 35% | 36.1% | 68.8% | 38.3% | 22.7% | 38.2% | 35.1% | 58.4% | 31.7% | 4.68% (active) | 16.6% | 28.2% | 51.1% | 18% | 14.3% | 20.8% | –
